Source: PubChem
This is a sample that favours compounds with a hit; in the whole collection about 10% have one here.
HP1b chromo inh = blocks HP1-beta chromodomain binding to methylated histone tails; P83916; AlphaScreen HP1-beta / biotin-H3K9me3 peptide binding; 390,000 compounds, 0.56% hits; Potency, µM (top dose mostly 114 µM), actives largely listed as inhibitors; AID 540317; also: nearly all actives have a fitted effect of over 70% in size
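HP1-beta protein (50 nM final) preincubated 30 min at room temperature with biotinylated H3(1-18)K9me3 peptide (50 nM) in PBS pH 7.4, 0.01% Tween-20, then compound added for 30 min. AlphaScreen streptavidin donor/nickel chelate acceptor beads (10 ug/mL final), 30 min dark, luminescence read.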
CtBP-E1A blk = inhibitors of CtBP/E1A interaction; AlphaScreen GST-E1A/His-CtBP binding, 1536-well; active compounds read low; activity change, % (concentration not given with the values); 340,000 compounds, 0.49% hits; in the data active = activity change below about -65%; inconclusive = mostly about -30% to -63%
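GST-E1A and His-tagged CtBP (125 nM each as 5X stock) were preincubated with pin-transferred compound for 2 h at 37 °C in the dark, then glutathione donor and nickel acceptor beads were added for 1 h before AlphaScreen reading.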
G9a inh = blocks human histone lysine methyltransferase G9a; AID 504332; G9a H3K9 monomethylation, AlphaScreen, 2 h; Q96KQ7; Potency, µM (doses to about 102 µM), usual class: inhibitors; 350,000 compounds, 8.8% hits; also: nearly all actives have a fitted effect of over 75% in size
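Chemiluminescent proximity detection of H3K9 monomethylation, read after 10 min bead incubation in the dark. Reaction: 20 nM G9a, 500 nM biotin-H3K9 peptide, 20 uM SAM cofactor, 2 h, room temperature, following 15 min enzyme-compound preincubation.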
Six1-Eya2 inh = inhibitors of human Six1/Eya2 interaction; Q15475+O00167; AlphaScreen GST-Six1/His-Eya2 binding, biochemical; active compounds read low; activity change, % (test concentration not listed); 360,000 compounds, 0.56% hits; AID 651725; in the data active = activity change below about -65%; inconclusive = mostly about -30% to -63%
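AlphaScreen luminescence read after one hour at 37 °C in darkness. Pin-transferred compounds met GST-Six1 and His-Eya2 protein (5X stock 250 nM/500 nM) plus glutathione donor and Ni-chelate acceptor beads (5X, 50 ug/mL).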
JMJD2A Tudor = blocks the human JMJD2A Tudor domain | Potency, µM (series often up to 114 µM), hits mostly inhibitors | AID 504339 | O75164 | 390,000 compounds, 4.4% hits | AlphaScreen JMJD2A-Tudor / H3K4me3 peptide binding; also: nearly all actives have a fitted effect of over 50% in size
BAZ2B block = blocks human BAZ2B; AlphaScreen BAZ2B-H3K14Ac peptide displacement; 360,000 compounds, 4.4% hits; Potency, µM (top dose mostly 114 µM), hits mostly inhibitors; Q9UIF8; also: nearly all actives have a fitted effect of over 60% in size
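AlphaScreen luminescence quantifies BAZ2B engagement of H3K14Ac peptide; the protein and biotinylated peptide are both at 50 nM final, buffer PBS pH 7.4 with 0.01% Tween-20, all steps at room temperature.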
A number is an active result; 0 = inactive; ? = inconclusive; - = not tested or not shown; [ ] = another dose, or the depositor's remark. Unless noted, calls follow the shape of the dose curve; as a rule, active = well fitted inhibition curve with a large enough effect; inconclusive = small, poorly fitted or top-dose-only effect; inactive = no such curve, though single readings can be large or run the other way.

SMILES	HP1b chromo inh	CtBP-E1A blk	G9a inh	Six1-Eya2 inh	JMJD2A Tudor	BAZ2B block
C[n+]1cccc(CNC(=O)/C=N/O)c1	0	0	39.8µM	0	?	56.2µM
Cc1ccc(-c2cc(C(=O)N3CCN(c4ccc(O)cc4)CC3)c3ccccc3n2)cc1	?	-	-	?	28µM	-
Cc1cc(C)n(Cc2ccc(C(=O)Nc3ccc(Br)cc3C)o2)n1	0	0	0	0	0	0
COc1ccc(NC(=O)C(Cc2ccccc2)NS(=O)(=O)c2ccc3c(c2)CCC(=O)N3)c(OC)c1 (configuration not stated)	0	-	0	-	0	0
S=C(NCCN1CCOCC1)N/N=C/c1cccs1	0	-	0[2.33 µM]	0	0	0
O=C(CCS(=O)(=O)c1ccc(Br)cc1)NCc1cccs1	50µM	0	?	0	35µM	50µM
CCOc1cc(N2CCOCC2)c(OCC)cc1NC(=O)CSc1ncn[nH]1	0	0	45µM	0	0	0
O=C(Nc1ccc(F)cc1Cl)C1Cc2ccccc2N1C(=O)c1ccccc1 (configuration not stated)	0	-	0	-	0	0
NCCCCCc1cnc[nH]1	-	-	0	-	-	-
O=C(O)C(C(=O)/C=C/c1ccco1)=C1SCCS1	71µM	0	?	0	56µM	50µM
Cc1ccc(NC(=O)C2C3CCCCC32)cc1[N+](=O)[O-] (configuration not stated)	0	0	-	0	?	20µM
Cc1ccc(C(=O)N2CCC(N3CCN(Cc4ccc(F)cc4)C(=O)C3=O)CC2)cc1	0	-	0	-	0	0
C/C(=N/NS(=O)(=O)c1ccc(Cl)cc1)c1cccc(O)c1	0	0	0	0	0	0
O=C(O)CCCNc1cc(N2CCC3(CC2)OCCO3)c2noc3c2c1C(=O)c1ccccc1-3	-	-	?	-	-	14.1µM
Cc1ccc(NC(=S)NNC(C)(C)C)cc1	0	0	44.7µM	0	0	0
Cc1ccc2cc(CN(Cc3ccc4c(c3)OCO4)Cc3nnnn3Cc3ccco3)c(=O)[nH]c2c1	0	0	?	0	0	?
Cc1cc(OCCN2CCCCCC2)ccc1[N+](=O)[O-]	?	0	25µM	0	?	56µM
CC(C)Oc1ccc(/C(O)=C2/C(=O)C(=O)N(CCCn3ccnc3)C2c2cccnc2)cc1 (configuration not stated)	0	0	40µM	0	0	0
N#Cc1nc(-c2ccco2)oc1NCCCN1CCOCC1	0	0	0	0	0	0
CCOc1cc(/C=C(\C#N)C(=O)Nc2ccccn2)ccc1O	0	0	45µM	0	0	0
Cc1cc(NC(=NC2CC2)c2ccccc2)n(-c2ccccc2)n1	0	0	?	0	0	0
COC(=O)c1sc2nc(CSc3nc4ccc(C)cc4[nH]3)[nH]c(=O)c2c1C	0	0	?	0	0	0
CCOc1ccccc1N1CCN(CC(=O)Nc2nc(C)c(C(=O)N(C)C)s2)CC1	0	0	-	0	14µM	0
COC(=O)C1=C(C)N(CCc2ccc(OC)c(OC)c2)C(=O)/C1=C\N(C)C	0	0	44.7µM	0	0	0
O=C(N/N=C\c1ccc([N+](=O)[O-])s1)C1COc2ccccc2O1 (configuration not stated)	0	0	0	0	?	0
SMILES	HP1b chromo inh	CtBP-E1A blk	G9a inh	Six1-Eya2 inh	JMJD2A Tudor	BAZ2B block
CCN(CC)c1ccc(NC(=O)c2ccc(Br)o2)c(C)c1	?	0	?	0	56.2µM	39.8µM
Cc1ccc2c(c1)c(C)c(C)n2CC(O)Cn1nnc2ccccc21 (configuration not stated)	?	0	?	0	?	?
CCCCCCCCn1c2c(c(=N)c3ccccc31)CCC2	0	0	0	0	0	0
CCOC(=O)N1CCN(S(=O)(=O)c2ccc(C(=O)Nc3sc4c(c3C(N)=O)CC(C)(C)NC4(C)C)cc2)CC1	0	0	50.1µM	0	0	0
O=C1c2ccccc2C(=O)C1c1ccnc2ccccc12	0	0	0	0	79µM	0
Cc1nc(SC2C=CS(=O)(=O)C2)n[nH]1 (configuration not stated)	0	0	50.1µM	0	56.2µM	?
CS(=O)(=O)/C(C#N)=C\c1cnc(S(=O)(=O)c2ccccc2)s1	-	-	1µM	-	-	50µM
CCOc1cc(/C=C2\CN(CC)C/C(=C\c3ccc(O)c(OCC)c3)C2=O)ccc1O	0	0	28µM	0	56µM	50µM
CCN1CCN(CCOCCOc2ccccc2-c2ccccc2)CC1	-	-	7.94µM	-	-	20µM
CCc1ccccc1NC(=O)CSc1ncc(S(=O)(=O)c2ccccc2)c(N)n1	0	-	13µM	-	0	0
S=c1[nH]nc(-c2ccncc2)n1/N=C/c1cn(-c2ccccc2)nc1-c1ccccc1	0	-	?	0	0	0
CCc1cccc2sc(N(CCCN3CCOCC3)C(=O)CS(=O)(=O)c3ccccc3)nc12	0	0	0	0	?	0
Cn1c(=O)nc2n(Cc3ccccc3)c3ccccc3cc-2c1=O	0	0	8.91µM	0	0	0
CCN(CC)c1ccc(/C=N/N(c2ccccc2)c2ccccc2)c(O)c1	?	0	?	?	8.91µM	10µM
Cc1cccc(Cn2c(SCc3ccc(C(=O)NCc4ccccc4F)cc3)nc3ccncc32)c1	0	-	0	-	0	0
O=C(O)c1ccc(NS(=O)(=O)c2cccc(C(=O)Nc3ccc(Br)cc3)c2)cc1	0	0	0[0.501 µM]	?	0	0
O=C(NCC(c1cccs1)N1CCOCC1)c1cc([N+](=O)[O-])ccc1Cl (configuration not stated)	0	0	44.7µM	0	0	0
CCc1ccc(N=C2NC(=O)/C(=C/c3cc(OC)c(OC)c(OC)c3)S2)cc1	0	0	0	0	0	0
Cc1cc(C)nc(NS(=O)(=O)c2ccc(NC(=O)c3ccccc3O)cc2)n1	0	-	0	-	0	0
